Measurements published in PubChem BioAssay (NCATS).
Active and inactive are the calls of the source. The call rests on the fitted dose curve.

Legend:
Assay in all cases: Confirmatory Screen for Target Class Profiling of Small Molecule Inhibitors of Methyltransferases (AID 1745852); on activity change, negative = inhibition: on the % scale 0 is the no-effect control and ±100 the full control effect
[1] = target: Catechol O-methyltransferase (Homo sapiens) (UniProt P21964); conditions: MTase-Glo luminescence, SAH detection, recombinant enzyme; measured here: COMT max response; stronger effect = lower value
[2] = target: Guanidinoacetate N-methyltransferase (Homo sapiens) (UniProt Q14353); conditions: MTase-Glo luminescence, SAH detection, recombinant enzyme; activity change, negative = inhibition: at 57.3 µM (top of the series) unless noted; series mostly up to 57.3 µM
[3] = target: Nicotinamide N-methyltransferase (Homo sapiens) (UniProt P40261); conditions: MTase-Glo luminescence, SAH detection, recombinant enzyme; measured here: NNMT max response; stronger effect = lower value
[4] = target: Phenylethanolamine N-methyltransferase (Homo sapiens) (UniProt P11086); conditions: MTase-Glo luminescence, SAH detection, recombinant enzyme; measured here: PNMT max response; stronger effect = lower value
Potency means the concentration at half of the fitted maximal effect.

Chain of Phenylethanolamine N-methyltransferase (Homo sapiens) (P11086 whole entry, looked up): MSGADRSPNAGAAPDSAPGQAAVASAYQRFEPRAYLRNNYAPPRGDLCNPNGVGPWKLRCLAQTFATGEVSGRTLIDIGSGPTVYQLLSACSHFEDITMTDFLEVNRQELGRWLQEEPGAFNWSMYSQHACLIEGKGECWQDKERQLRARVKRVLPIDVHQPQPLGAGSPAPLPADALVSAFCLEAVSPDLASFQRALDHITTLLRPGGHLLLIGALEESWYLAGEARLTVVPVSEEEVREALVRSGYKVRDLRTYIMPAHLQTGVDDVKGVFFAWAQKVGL
Chain of Nicotinamide N-methyltransferase (Homo sapiens) (P40261 whole entry, looked up): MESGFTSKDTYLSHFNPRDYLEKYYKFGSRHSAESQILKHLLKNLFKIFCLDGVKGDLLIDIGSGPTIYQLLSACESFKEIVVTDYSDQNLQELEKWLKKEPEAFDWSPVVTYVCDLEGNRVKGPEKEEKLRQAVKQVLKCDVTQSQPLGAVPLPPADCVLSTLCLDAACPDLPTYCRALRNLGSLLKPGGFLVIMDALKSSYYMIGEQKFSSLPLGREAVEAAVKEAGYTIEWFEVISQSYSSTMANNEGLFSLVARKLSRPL
Chain of Catechol O-methyltransferase (Homo sapiens) (P21964 whole entry, looked up): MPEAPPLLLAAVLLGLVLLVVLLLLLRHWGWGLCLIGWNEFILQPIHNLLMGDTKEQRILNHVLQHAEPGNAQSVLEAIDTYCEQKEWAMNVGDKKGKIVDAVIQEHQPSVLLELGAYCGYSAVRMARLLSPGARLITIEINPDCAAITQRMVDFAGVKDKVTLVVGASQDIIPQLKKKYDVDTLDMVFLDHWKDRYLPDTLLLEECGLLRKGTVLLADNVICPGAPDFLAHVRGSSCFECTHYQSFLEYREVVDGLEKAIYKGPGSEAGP

Row | Structure (SMILES) | activity [1] | activity change, negative = inhibition [2] | activity [3] | activity [4] | Potency [2]
1 | OC1(Cn2ccnc2)CCN(Cc2ccccc2Cn2cccn2)CC1 | 3.04% | 3.7% | 4.14% | 5.79% | 
2 | O=C(CCCc1nnc2n3nc(-c4ccccc4)nc3c3ccccc3n12)N1CCC(N2CCCCC2)CC1 | -14.2% | -7.55% | -20.9% | -10.5% | 
3 | CC1CCCCN1CCCNC(=O)Cn1ccc2cc(S(=O)(=O)N3CCCCC3)ccc21 (centres undefined) | 1.36% | 0% | 0.0396% | -0.622% | 
4 | COc1ccc(-c2nc3ccncc3[nH]2)cc1 | -92.6% |  | -106% | -86.1% | 12.4 µM (active)
5 | CC1CCCC(NC(=O)C2(C)Cn3c(cc4occc43)C(=O)N2Cc2ccco2)C1C (centres undefined) | -10.3% | -6.55% | -20.3% | -11.1% | 
6 | COc1cccc(N2C(=O)c3cc4occc4n3CC2(C)C(=O)NC2CCCCCC2)c1 (centres undefined) | -4.86% | -2.57% | -10.8% | -10.9% | 
7 | CCCS(=O)(=O)N1CCCC(Cn2c(C)nc3cccnc32)C1 (centres undefined) | 1.15% | 2.96% | 7.76% | 4.99% | 
8 | O=C(c1cc(-c2ccccc2)n[nH]1)N1CCc2c(nc(-c3ccccc3)[nH]c2=O)C1 | 4.33% | 7.17% | 3.92% | 5.63% | 
9 | O=C(Cn1c(=O)oc2cc(S(=O)(=O)N3CCCC3)ccc21)Nc1cccc(Cl)c1 | -1.16% | 0% | 4.81% | -49.8% | 
10 | N#Cc1cnc(N2CC3CCC(C2)N3CC(F)(F)F)s1 | -0.326% | -4.72% [at 85.7 µM] | -7.9% | -0.128% | 
11 | COCCNc1cc(-c2noc([C@@H]3CCCN3CC(C)C)n2)ccn1 | 3.05% | 1.02% [at 85.7 µM] | -4.35% | 2.32% | 
12 | COc1ccc(OC)c2c1cc1n2CC(C)(C(=O)NC2CCCCC2)N(Cc2cccnc2)C1=O (centres undefined) | -8.96% | -5.74% | -28.2% | -10.7% | 
13 | COc1cccc([S+](=O)([O-])N2CCC3(C2)N=C(c2cccnc2)C(=O)N3)c1 (centres undefined) | -6.05% | -6.21% | -8.17% | -16.9% | 
14 | CC1CCCCN1CCCNC(=O)c1cc2c(s1)CN(C1CCCC1)C2 (centres undefined) | 3.35% | 2.38% | 3.93% | 4.11% | 
15 | COc1ccc(OC)c2c1cc1n2CC(C)(C(=O)NC2CCCCC2C)N(Cc2ccco2)C1=O (centres undefined) | -9.78% | -6.29% | -25.6% | -10.3% | 
16 | CCN(CC)Cc1cnc2c(C(=O)N3CCCN4CCC[C@H]4C3)cnn2c1 | -42.2% | 7.01% | 12.3% | 8.45% | 

Row | Structure (SMILES) | activity [1] | activity change, negative = inhibition [2] | activity [3] | activity [4] | Potency [2]
17 | Cc1cnc(CCNC(=O)c2cccs2)n1C1CCC1 | 0.518% | 3.29% | 8.96% | 6.31% | 
18 | COc1ccc(-c2nnn3c2nc(NCCc2ccc(OC)c(OC)c2)c2ccccc23)cc1 | -10.5% | -2.81% | -12.4% | -9.28% | 
19 | COc1ccc(-c2cc(-c3cnn(C)c3)cn3cncc23)cn1 | -23.7% | -6.32% [at 85.7 µM] | -36.8% | -7.46% | 
20 | COc1ccccc1-c1[nH]nc2ncc(C(=O)NCC3CC3)nc12 | -33.3% | -13.8% [at 85.7 µM] | -16.5% | -40.5% | 
21 | CC(C)OCCCn1c(=O)c2ccccc2n2c(CCC(=O)N3CCN(c4cccc(Cl)c4)CC3)nnc12 | 0.543% | 0% | -39.1% | -4.41% | 
22 | CCn1cc(CN2CCN(C(=O)c3cccs3)CC2)ccc1=O | 0.352% | -2.5% | -1.21% | -6.54% | 
23 | COc1ccc(-c2cc3c(cn2)CN(CCc2ccccc2)CCN3)cc1OC | -0.529% | 3.81% [at 85.7 µM] | -18.9% | -48.8% | 
24 | Cc1ccc(C)c(N2CCN(C(=O)c3ccc4c(=O)[nH]c5c(C(=O)NC(C)C)sc(=S)n5c4c3)CC2)c1 | -41.7% | -2.19% | -76.8% | -17.9% | 
25 | O=C(NCc1ccc(Cl)cc1)c1ccc2c(=O)[nH]c3c(C(=O)NC4CCCC4)sc(=S)n3c2c1 | -32.6% |  | -79.2% | -80.2% | 42.9 µM (active)
26 | CCN(CC)CCCNC(=O)CCc1nnc2n(Cc3ccccc3)c(=O)c3ccccc3n12 | 1.43% | 0% | -2.92% | 0.626% | 
27 | Cn1ncc2c(N3CCN(S(N)(=O)=O)CC3)nc(C3CCCC3)nc21 | -8.84% | -4.64% | -39.7% | -18% | 
28 | CN(CCCNC(=O)CCCc1nnc2n3nc(-c4ccccc4)nc3c3ccccc3n12)Cc1ccccc1 | 2.29% | 0% | -6.15% | 3.41% | 
29 | CCCN1CCn2c3c(c4cc(OC)ccc42)CCN=C31 | -5.03% | -1.32% | -6.4% | -5.52% | 
30 | CCOc1cc(CNc2ccc(C(=O)O)cc2)ccc1OCc1ccccc1 | -41.3% | 0.912% | -22.2% | -2.65% | 
31 | CC1=C[C@@H](CN(CC2CC2)CC2CC2)[C@H](C(C)C)C[C@H]1Cc1nc2ccncc2[nH]1 | 3.81% | 4.35% [at 85.7 µM] | -1.17% | 3.65% | 
